# Assays:
# Assay in all cases: DAPPL (digital affinity profiling via proximity ligation, sequencing); 10 mM Tris-HCl pH 7.5, 50 mM NaCl, 1 mM DTT, 4% glycerol, room temperature, 30 min; GST-TFs on glutathione beads, 16-mer random dsDNA library, 0.1% formaldehyde crosslink after washing; high values mean tight binding
# FLI1 = molecular target: T1, FLI1 (Homo sapiens, UniProt Q01543 1-452); conditions: protein: recombinant; tags: N-terminal GST; dsDNA, one strand shown
# T1 sequence: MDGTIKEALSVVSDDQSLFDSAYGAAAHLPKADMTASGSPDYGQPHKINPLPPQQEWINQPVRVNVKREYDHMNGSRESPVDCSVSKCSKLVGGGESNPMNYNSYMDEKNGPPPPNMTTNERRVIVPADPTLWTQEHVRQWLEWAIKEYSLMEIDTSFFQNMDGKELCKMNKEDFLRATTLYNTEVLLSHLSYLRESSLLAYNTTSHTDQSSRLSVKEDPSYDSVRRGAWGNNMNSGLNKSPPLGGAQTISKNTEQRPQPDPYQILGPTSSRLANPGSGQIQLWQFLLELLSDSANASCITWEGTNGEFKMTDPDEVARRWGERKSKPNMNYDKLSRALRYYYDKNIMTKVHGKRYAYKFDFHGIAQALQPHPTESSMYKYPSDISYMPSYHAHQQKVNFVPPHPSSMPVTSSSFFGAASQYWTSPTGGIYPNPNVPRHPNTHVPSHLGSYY
# Summary of the method: (§1)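 Human transcription factors were made in yeast as GST fusions, captured on glutathione beads and barcoded with DNA. With a tag-only sample included, the pool was incubated with 200 nmole of a random double-stranded 16-mer DNA library in Tris/NaCl/DTT/glycerol buffer at room temperature for 30 min, then crosslinked with 0.1% formaldehyde after washing, ligated by proximity, amplified and sequenced. For binding signal, each hexamer's read frequency for a factor is divided by its frequency for the tag-only sample.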
# ELK1 = molecular target: T2, ELK1 (Homo sapiens, UniProt P19419 1-428); conditions: protein: recombinant; tags: N-terminal GST; dsDNA, one strand shown
# T2 sequence: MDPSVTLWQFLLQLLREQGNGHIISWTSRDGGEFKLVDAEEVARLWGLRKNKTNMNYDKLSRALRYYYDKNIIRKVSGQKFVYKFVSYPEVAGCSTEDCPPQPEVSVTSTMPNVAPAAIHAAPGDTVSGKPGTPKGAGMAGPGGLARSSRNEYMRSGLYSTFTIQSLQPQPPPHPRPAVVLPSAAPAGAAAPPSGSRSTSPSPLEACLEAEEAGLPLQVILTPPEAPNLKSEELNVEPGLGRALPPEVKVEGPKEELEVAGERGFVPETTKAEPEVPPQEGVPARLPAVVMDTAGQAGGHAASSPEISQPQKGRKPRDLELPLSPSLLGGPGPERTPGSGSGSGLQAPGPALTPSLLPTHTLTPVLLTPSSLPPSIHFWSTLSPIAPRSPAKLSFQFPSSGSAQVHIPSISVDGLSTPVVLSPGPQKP
# Summary of the method: as §1
# GABPA = molecular target: T3, GABPA (Homo sapiens, UniProt Q06546 1-454); conditions: protein: recombinant; tags: N-terminal GST; dsDNA, one strand shown
# T3 sequence: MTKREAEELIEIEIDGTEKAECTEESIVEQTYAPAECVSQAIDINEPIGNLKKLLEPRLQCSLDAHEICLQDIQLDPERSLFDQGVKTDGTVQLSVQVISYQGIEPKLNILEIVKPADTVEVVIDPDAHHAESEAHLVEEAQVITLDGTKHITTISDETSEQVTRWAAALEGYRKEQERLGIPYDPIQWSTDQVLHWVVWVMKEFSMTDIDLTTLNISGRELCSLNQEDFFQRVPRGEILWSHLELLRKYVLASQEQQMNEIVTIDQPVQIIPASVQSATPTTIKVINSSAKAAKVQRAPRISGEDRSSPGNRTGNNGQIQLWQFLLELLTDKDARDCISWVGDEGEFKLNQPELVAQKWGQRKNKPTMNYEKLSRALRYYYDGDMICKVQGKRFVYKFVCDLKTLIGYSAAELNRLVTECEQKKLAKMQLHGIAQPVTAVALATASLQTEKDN
# Summary of the method: as §1
# ERG = molecular target: T4, ERG (Homo sapiens, UniProt P11308 1-479); conditions: protein: recombinant; tags: N-terminal GST; dsDNA, one strand shown
# T4 sequence: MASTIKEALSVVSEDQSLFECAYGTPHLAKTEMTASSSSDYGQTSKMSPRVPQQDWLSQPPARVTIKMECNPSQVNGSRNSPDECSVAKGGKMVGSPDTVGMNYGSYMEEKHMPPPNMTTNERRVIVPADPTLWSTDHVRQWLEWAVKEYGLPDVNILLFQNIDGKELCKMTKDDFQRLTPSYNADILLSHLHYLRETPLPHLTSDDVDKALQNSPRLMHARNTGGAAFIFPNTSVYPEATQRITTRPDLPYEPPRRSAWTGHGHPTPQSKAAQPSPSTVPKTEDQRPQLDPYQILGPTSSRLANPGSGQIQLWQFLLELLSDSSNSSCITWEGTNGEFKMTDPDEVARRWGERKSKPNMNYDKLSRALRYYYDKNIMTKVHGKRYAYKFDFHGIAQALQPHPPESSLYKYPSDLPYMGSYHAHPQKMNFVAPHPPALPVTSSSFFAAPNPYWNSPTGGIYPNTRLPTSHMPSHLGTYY
# Summary of the method: as §1
# ELF1 = ELF1 (Homo sapiens, UniProt P32519 1-619); conditions: protein: recombinant; tags: N-terminal GST; dsDNA, one strand shown
# Summary of the method: as §1
# EHF = molecular target: T5, EHF (Homo sapiens, UniProt Q9NZC4 1-300); conditions: protein: recombinant; tags: N-terminal GST; dsDNA, one strand shown
# T5 sequence: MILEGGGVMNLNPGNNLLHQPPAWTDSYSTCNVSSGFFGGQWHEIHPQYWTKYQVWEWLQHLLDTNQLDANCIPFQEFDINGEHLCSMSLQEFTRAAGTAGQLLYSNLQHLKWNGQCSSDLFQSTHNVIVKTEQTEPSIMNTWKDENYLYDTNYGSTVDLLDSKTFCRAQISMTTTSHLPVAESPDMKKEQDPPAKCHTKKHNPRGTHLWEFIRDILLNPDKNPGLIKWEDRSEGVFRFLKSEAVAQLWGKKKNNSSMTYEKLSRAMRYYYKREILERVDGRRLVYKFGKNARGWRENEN
# Summary of the method: as §1
# SPI1 = SPI1 (Homo sapiens, UniProt P17947 1-270); conditions: protein: recombinant; tags: N-terminal GST; dsDNA, one strand shown
# Summary of the method: as §1
# SPIB = SPIB (Homo sapiens, UniProt Q01892 1-262); conditions: protein: recombinant; tags: N-terminal GST; dsDNA, one strand shown
# Summary of the method: as §1
# ELK3 = molecular target: T6, ELK3 (Homo sapiens, UniProt P41970 1-407); conditions: protein: recombinant; tags: N-terminal GST; dsDNA, one strand shown
# T6 sequence: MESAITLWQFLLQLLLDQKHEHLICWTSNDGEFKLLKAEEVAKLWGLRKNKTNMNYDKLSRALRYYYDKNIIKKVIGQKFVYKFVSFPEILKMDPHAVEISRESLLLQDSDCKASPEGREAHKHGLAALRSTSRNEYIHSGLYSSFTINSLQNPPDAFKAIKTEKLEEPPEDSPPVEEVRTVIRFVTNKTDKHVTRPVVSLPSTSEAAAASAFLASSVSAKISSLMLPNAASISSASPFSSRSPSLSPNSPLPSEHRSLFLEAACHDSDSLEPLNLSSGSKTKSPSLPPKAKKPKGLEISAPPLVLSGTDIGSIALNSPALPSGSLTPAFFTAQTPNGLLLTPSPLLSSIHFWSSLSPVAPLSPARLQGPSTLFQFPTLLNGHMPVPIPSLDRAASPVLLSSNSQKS
# Summary of the method: as §1
# FEV = molecular target: T7, FEV (Homo sapiens, UniProt Q99581 1-238); conditions: protein: recombinant; tags: N-terminal GST; dsDNA, one strand shown
# T7 sequence: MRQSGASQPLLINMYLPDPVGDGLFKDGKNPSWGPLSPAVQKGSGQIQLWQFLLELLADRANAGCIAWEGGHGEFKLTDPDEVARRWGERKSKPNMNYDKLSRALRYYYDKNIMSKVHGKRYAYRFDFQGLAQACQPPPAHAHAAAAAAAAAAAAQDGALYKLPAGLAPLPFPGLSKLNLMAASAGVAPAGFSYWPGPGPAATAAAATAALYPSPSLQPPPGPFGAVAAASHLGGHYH
# Summary of the method: as §1
# ETV5 = ETV5 (Homo sapiens, UniProt P41161 1-510); conditions: protein: recombinant; tags: N-terminal GST; dsDNA, one strand shown
# Summary of the method: as §1
# HSF1 = HSF1 (Homo sapiens, UniProt Q00613 1-529); conditions: protein: recombinant; tags: N-terminal GST; chain copies: 3; dsDNA, one strand shown
# Summary of the method: as §1
# SPIC = molecular target: T8, SPIC (Homo sapiens, UniProt Q8N5J4 1-248); conditions: protein: recombinant; tags: N-terminal GST; dsDNA, one strand shown
# T8 sequence: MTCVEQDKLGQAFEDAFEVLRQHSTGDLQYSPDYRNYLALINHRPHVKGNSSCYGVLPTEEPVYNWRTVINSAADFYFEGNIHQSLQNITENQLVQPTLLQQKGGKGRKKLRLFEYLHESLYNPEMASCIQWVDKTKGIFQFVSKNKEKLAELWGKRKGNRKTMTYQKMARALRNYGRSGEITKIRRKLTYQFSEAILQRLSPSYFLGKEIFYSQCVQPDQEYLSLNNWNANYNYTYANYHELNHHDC
# Summary of the method: as §1
# ELF4 = ELF4 (Homo sapiens, UniProt Q99607 1-663); conditions: protein: recombinant; tags: N-terminal GST; dsDNA, one strand shown
# Summary of the method: as §1
# ELK4 = molecular target: T9, ELK4 (Homo sapiens, UniProt P28324-2 1-405); conditions: protein: recombinant; tags: N-terminal GST; dsDNA, one strand shown
# T9 sequence: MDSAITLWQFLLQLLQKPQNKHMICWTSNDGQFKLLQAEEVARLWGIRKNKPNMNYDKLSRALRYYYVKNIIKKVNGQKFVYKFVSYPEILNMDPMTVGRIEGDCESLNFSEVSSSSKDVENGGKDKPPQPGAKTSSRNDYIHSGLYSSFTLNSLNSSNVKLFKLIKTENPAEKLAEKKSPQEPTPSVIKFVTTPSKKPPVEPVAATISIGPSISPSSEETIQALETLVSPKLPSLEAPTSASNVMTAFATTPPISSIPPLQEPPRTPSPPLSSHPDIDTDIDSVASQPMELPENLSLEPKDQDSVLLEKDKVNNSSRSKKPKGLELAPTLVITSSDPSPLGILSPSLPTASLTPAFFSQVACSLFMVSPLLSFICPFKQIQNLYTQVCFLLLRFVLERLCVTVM
# Summary of the method: as §1
# ETV2 = molecular target: T10, ETV2 (Homo sapiens, UniProt O00321 1-342); conditions: protein: recombinant; tags: N-terminal GST; dsDNA, one strand shown
# T10 sequence: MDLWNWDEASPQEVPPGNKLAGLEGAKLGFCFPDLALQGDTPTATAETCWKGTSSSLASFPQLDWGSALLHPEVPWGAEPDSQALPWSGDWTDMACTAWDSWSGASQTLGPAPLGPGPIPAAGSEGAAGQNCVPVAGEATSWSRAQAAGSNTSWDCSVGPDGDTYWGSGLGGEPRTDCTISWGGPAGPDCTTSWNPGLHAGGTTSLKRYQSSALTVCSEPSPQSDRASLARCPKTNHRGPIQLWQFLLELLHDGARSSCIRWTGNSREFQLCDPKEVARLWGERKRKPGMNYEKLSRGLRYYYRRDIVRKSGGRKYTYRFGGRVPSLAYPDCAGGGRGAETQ
# Summary of the method: as §1
# ELF3 = molecular target: T11, ELF3 (Homo sapiens, UniProt P78545 1-371); conditions: protein: recombinant; tags: N-terminal GST; dsDNA, one strand shown
# T11 sequence: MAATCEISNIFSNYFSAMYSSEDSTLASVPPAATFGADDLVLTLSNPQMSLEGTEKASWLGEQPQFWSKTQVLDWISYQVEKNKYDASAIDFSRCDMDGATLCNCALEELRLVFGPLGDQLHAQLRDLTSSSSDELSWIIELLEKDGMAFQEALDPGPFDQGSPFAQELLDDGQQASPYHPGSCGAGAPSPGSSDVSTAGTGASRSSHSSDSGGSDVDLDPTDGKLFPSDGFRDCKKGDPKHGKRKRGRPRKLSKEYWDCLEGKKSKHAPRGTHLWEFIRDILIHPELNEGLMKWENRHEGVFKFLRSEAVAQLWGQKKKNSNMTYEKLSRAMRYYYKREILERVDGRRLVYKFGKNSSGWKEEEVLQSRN
# Summary of the method: as §1
# CRX = CRX (Homo sapiens, UniProt O43186 1-299); conditions: protein: recombinant; tags: N-terminal GST; dsDNA, one strand shown
# Summary of the method: as §1
# ETV1 = ETV1 (Homo sapiens, UniProt P50549 1-477); conditions: protein: recombinant; tags: N-terminal GST; dsDNA, one strand shown
# Summary of the method: as §1
# SPIB, sequence (Q01892 whole entry): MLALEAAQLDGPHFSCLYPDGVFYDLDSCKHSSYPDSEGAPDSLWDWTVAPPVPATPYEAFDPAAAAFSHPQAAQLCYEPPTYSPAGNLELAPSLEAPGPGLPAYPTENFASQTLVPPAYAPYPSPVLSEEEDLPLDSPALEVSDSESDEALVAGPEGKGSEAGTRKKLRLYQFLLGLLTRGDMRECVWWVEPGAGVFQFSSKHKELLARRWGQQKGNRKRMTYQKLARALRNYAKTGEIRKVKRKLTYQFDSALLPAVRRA
# ELF4, sequence (Q99607 whole entry): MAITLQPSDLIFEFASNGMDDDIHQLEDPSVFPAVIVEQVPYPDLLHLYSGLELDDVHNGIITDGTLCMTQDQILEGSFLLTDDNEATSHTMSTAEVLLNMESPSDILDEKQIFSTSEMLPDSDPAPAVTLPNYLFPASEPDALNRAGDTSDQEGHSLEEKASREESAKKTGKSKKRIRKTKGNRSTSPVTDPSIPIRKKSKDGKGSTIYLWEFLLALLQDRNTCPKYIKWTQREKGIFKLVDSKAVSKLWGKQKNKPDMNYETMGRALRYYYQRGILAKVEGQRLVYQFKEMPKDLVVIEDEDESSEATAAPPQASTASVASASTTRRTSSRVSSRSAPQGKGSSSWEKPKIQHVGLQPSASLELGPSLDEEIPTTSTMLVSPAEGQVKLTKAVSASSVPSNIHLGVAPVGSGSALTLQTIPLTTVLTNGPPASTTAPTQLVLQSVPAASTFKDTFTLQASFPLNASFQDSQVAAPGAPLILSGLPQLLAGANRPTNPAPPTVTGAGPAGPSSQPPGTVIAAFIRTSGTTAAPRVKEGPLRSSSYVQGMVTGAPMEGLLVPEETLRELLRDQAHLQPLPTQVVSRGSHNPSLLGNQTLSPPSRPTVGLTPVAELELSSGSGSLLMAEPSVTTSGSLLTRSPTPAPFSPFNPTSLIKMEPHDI
# CRX, sequence (O43186 whole entry): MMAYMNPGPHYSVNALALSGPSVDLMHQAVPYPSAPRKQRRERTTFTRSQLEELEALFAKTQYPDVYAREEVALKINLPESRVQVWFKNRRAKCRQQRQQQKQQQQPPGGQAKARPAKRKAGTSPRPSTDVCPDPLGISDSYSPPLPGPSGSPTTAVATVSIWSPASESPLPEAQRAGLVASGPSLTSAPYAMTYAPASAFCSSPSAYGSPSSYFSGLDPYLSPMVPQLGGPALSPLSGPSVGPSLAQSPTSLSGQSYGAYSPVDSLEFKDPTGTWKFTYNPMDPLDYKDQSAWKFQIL
# ETV5, sequence (P41161 whole entry): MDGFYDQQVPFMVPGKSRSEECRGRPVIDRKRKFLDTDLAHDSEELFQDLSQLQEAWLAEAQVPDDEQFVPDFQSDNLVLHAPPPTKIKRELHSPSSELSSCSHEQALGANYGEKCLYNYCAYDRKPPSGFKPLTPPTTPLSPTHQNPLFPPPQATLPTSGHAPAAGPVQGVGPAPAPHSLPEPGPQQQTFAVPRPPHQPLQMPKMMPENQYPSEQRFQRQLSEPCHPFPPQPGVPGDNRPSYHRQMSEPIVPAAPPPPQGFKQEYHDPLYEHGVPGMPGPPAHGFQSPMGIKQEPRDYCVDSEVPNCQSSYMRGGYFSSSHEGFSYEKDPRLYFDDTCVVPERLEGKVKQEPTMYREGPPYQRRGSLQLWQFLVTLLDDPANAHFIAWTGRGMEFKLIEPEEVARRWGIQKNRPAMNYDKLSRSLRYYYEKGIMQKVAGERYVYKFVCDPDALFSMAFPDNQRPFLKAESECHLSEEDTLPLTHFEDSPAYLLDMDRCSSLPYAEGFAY
# HSF1, sequence (Q00613 whole entry): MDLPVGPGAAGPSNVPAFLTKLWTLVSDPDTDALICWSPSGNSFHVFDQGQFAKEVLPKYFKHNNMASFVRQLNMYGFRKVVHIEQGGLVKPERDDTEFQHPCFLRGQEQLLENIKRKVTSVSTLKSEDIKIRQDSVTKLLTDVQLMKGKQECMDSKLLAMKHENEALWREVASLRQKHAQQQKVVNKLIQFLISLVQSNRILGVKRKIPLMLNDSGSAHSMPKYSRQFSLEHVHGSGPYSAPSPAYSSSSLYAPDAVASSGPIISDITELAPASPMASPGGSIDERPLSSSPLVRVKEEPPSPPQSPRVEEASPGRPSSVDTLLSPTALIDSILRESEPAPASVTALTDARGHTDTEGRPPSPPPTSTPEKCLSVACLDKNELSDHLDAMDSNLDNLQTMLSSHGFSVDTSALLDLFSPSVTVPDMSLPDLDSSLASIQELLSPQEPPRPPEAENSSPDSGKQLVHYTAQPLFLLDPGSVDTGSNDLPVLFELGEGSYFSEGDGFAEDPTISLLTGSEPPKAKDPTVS
# ETV1, sequence (P50549 whole entry): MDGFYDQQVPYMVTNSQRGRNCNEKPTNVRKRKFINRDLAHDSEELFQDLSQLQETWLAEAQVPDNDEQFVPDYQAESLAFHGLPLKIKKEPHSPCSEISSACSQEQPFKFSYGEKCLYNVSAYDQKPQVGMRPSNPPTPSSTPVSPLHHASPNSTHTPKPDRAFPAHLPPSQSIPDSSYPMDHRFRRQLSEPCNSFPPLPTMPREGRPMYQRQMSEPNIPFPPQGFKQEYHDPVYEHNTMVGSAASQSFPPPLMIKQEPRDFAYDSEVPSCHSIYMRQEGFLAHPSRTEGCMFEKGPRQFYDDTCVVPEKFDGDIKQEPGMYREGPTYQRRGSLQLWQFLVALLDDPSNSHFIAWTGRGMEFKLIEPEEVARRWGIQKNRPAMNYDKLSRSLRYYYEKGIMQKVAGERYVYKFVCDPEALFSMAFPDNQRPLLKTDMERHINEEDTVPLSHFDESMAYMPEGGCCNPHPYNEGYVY
# ELF1, sequence (P32519 whole entry): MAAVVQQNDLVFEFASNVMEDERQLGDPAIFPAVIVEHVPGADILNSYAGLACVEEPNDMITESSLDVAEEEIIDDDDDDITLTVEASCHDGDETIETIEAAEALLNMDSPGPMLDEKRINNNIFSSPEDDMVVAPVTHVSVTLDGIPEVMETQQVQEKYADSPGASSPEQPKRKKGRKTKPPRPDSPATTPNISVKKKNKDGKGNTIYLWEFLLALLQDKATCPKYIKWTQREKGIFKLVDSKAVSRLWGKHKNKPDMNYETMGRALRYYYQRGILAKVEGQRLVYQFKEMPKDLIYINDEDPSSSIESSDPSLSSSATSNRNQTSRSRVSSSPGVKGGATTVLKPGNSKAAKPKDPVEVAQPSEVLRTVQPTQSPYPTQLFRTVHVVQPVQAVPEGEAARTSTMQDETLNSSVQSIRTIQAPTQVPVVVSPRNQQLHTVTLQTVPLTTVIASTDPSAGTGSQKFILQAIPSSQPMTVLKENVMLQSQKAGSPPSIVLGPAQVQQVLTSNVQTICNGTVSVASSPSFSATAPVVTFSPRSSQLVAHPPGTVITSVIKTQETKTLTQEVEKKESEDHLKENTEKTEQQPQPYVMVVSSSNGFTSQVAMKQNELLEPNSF
sequence,measurement,setting,value
TGATGA,binding signal,FLI1,"1.38 fold enrichment (6-mer frequency, TF over GST control)"
same,binding signal,ELK1,"1.39 fold enrichment (6-mer frequency, TF over GST control)"
same,binding signal,GABPA,"1.46 fold enrichment (6-mer frequency, TF over GST control)"
same,binding signal,ERG,"1.28 fold enrichment (6-mer frequency, TF over GST control)"
same,binding signal,ELF1,"1.35 fold enrichment (6-mer frequency, TF over GST control)"
same,binding signal,EHF,"1.32 fold enrichment (6-mer frequency, TF over GST control)"
same,binding signal,SPI1,"1.2 fold enrichment (6-mer frequency, TF over GST control)"
same,binding signal,SPIB,"1.33 fold enrichment (6-mer frequency, TF over GST control)"
same,binding signal,ELK3,"1.28 fold enrichment (6-mer frequency, TF over GST control)"
same,binding signal,FEV,"1.25 fold enrichment (6-mer frequency, TF over GST control)"
same,binding signal,ETV5,"1.32 fold enrichment (6-mer frequency, TF over GST control)"
same,binding signal,HSF1,"1.16 fold enrichment (6-mer frequency, TF over GST control)"
same,binding signal,SPIC,"1.14 fold enrichment (6-mer frequency, TF over GST control)"
same,binding signal,ELF4,"1.44 fold enrichment (6-mer frequency, TF over GST control)"
same,binding signal,ELK4,"1.46 fold enrichment (6-mer frequency, TF over GST control)"
same,binding signal,ETV2,"1.33 fold enrichment (6-mer frequency, TF over GST control)"
same,binding signal,ELF3,"1.4 fold enrichment (6-mer frequency, TF over GST control)"
same,binding signal,CRX,"1.24 fold enrichment (6-mer frequency, TF over GST control)"
same,binding signal,ETV1,"1.27 fold enrichment (6-mer frequency, TF over GST control)"

# From publication PMC7862700, “An all-to-all approach to the identification of sequence-specific readers for epigenetic DNA modifications on cytosine”
